# Laboratory results published in PubChem BioAssay (NCATS).
# Several values for one entry are separate records, joined by “and”; a condition that tells them apart may be missing. Equal entries are not always repeated. Results filed as inconclusive are left out. Activity calls are given as the source filed them. Calls follow the shape of the dose curve; as a rule, active = well fitted cell-killing curve with a large enough effect; inconclusive = small, poorly fitted or top-dose-only effect; inactive = no such curve, though single readings can be large or run the other way.
# Assay: Cell Viability - LYMP2-001 (AID 921); also: nearly all actives have a fitted effect of over 70% in size;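 as to activity change, negative = cytotoxic: 0% = DMSO only and full inhibition = tetraoctylammonium bromide control wells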
# Conditions: LYMP2-001 lymphoblastoid cell viability; series mostly up to 92.2 µM; activity change, negative = cytotoxic: at the top concentration
# Excerpt: NIH Chemical Genomics Center [NCGC]
# NIH Molecular Libraries Screening Centers Network [MLSCN]
# National Institutes of Environmental Health Sciences [NIEHS]
# National Toxicology Program [NTP]
# We have developed a 1536-well cell-based assay for quantitative high throughput screening (qHTS) against a number of cell lines to determine in vitro cytotoxicity of small molecules. This particular assay uses a human lymphoblastoid cell line (LYMP2-001) purchased from Coriell Institute for Medical Research.
# NCGC Assay Protocol Summary:
# The CellTiter-Glo luminescent cell viability assay (Promega) is a homogeneous method to measure the number of viable cells in culture. The end point readout of this assay is based on quantitation of intracellular ATP, an indicator of metabolic activity, using the luciferase reaction. Luciferase catalyzes the oxidation of beetle Luciferin to oxyluciferin and light in the presence of ATP. The luminescent signal is proportional to amount of ATP present.
# Using the CellTiter-Glo luminescent cell viability assay, the amount of cellular ATP was measured in the lymphoblastoid cell line with complete culture medium following compound treatment for 24 hours. The assay was performed in opaque white Kalypsys 1536-well plates. In the screen, tetraoctylammonium bromide was used as positive control. Library compounds were measured for their ability to cause acute toxicity in the cell line, as reflected by a decrease in intracellular ATP levels, in a concentration-dependent manner. […] AC50 values were determined from concentration-response data modeled with the standard Hill equation.
# qHTS protocol for CellTiter Glo lymphoblastoid cellular assay
# [Step] [Parameter] [Value] [Description]
# 1. Reagent; 5 uL; 2500 lymphoblastoid cells/well
# 2. Time; 5 hr; 37 C incubation
# 4. Controls; 23 nL; Tetraoctylammonium bromide 6.4pM to 92 uM
# 5. Time; 24 hr; 37 C incubation
# 6. Reagent; 5 uL; CellTiter Glo reagent
# 7. Time; 30 min; Room Temperature
# 8. Detection; Luminescence; Viewlux plate reader
# Keywords: cell viability, cytotoxicity, lymphoblastoid cell line, luminescence, NTPHTS, NTPHTS_NCGC, NIEHS, DSSTox, MLSMR, MLSCN, NIH Roadmap, qHTS, NCGC
# Potency is read from the fitted curve at half-maximal effect.
Structure (SMILES),"activity change, negative = cytotoxic",Potency
CCCCCl,-24.6% (inactive),
C[C@]12CCC(=O)C[C@@H]1CC[C@@H]1[C@@H]2CC[C@]2(C)[C@@H](O)CC[C@@H]12,-19.4% (inactive),
O=C/C=C/c1ccccc1,,inactive
COc1ccc2c(c1OC)C(=O)OC2C1c2cc3c(cc2CCN1C)OCO3 (stereo not drawn),-5.68% (inactive),
O=CC=O,-9.47% (inactive),
O=C(O)C(Cl)(Cl)Cl,,inactive
[O]=[Cr](=[O])([OH])[O][Cr](=[O])(=[O])[OH],,12.6 µM (active) and 6.31 µM (active)
O=Cc1ccco1,-18.3% (inactive),
ClC(Cl)(Cl)Cl,,inactive
CCCCCCCCOC(=O)c1ccccc1C(=O)OCCCCCCCC,-8.55% (inactive),
O=C1CCO1,-11.3% (inactive),
CCOC(=O)c1ccccc1C(=O)OCC,,inactive
CC(C)CCON=O,-26.2% (inactive),
O=[N+]([O-])c1ccccc1,-5.31% (inactive),
COC1=CC(=O)O[C@@H](/C=C/c2ccccc2)C1,-1.02% (inactive),
O=C1C2CC=CCC2C(=O)N1SC(Cl)(Cl)Cl (stereo not drawn),,2 µM (active) and 5.01 µM (active)
CC(C)(C)c1cc(O)ccc1O,,39.8 µM (active)
C[C@H]1CCC[C@H](O)CCCCCc2cc(O)cc(O)c2C(=O)O1,9.69% (inactive),
ClC=C(Cl)Cl,-4.42% (inactive),
C=CCN=C=S,-14.7% (inactive),
[O]=[Cd],-0.535% (inactive),
Clc1ccccc1Cl,-6.76% (inactive),
S=C=S,-17.5% (inactive),
NNC(N)=O,-2.67% (inactive),
CC(C)Nc1ccc(Nc2ccccc2)cc1,,12.6 µM (active)
Oc1cc(Cl)c(Cl)cc1Cl,-1.05% (inactive),
C[C@H]1CC[C@@H]2[C@@H](C)[C@H]3[C@H](C[C@H]4[C@@H]5CC=C6CC(O[C@@H]7O[C@H](CO)[C@H](O)[C@H](O[C@@H]8O[C@H](CO)[C@@H](O)[C@H](O)[C@H]8O)[C@H]7O[C@H]7O[C@@H](C)[C@H](O)[C@@H](O)[C@H]7O)CC[C@]6(C)[C@H]5CC[C@]34C)N2C1 (stereo partly drawn),-35% (inactive),
[Cl-].[Cl-].[Hg+2],,0.794 µM (active)
